Measured values taken from ChEMBL document CHEMBL1961873, “Compounds: GSK PKIS; Assays: Nanosyn kinase panel” (2012).

Assays:
[1] = molecular target: Rho-associated protein kinase 1 (Homo sapiens) (UniProt Q13464); settings: at 1 µM;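 also: reported values are mean percent inhibition of ROCK1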
[2] = molecular target: Rho-associated protein kinase 2 (Homo sapiens) (UniProt O75116); settings: at 0.1 µM
[3] = molecular target: Rho-associated protein kinase 2 (Homo sapiens) (UniProt O75116); settings: at 1 µM
[4] = molecular target: Ribosomal protein S6 kinase alpha-1 (Homo sapiens) (UniProt Q15418); settings: at 0.1 µM
[5] = molecular target: Ribosomal protein S6 kinase alpha-1 (Homo sapiens) (UniProt Q15418); settings: at 1 µM
[6] = molecular target: Ribosomal protein S6 kinase alpha-3 (Homo sapiens) (UniProt P51812); settings: at 0.1 µM
[7] = molecular target: Ribosomal protein S6 kinase alpha-3 (Homo sapiens) (UniProt P51812); settings: at 1 µM
[8] = molecular target: Ribosomal protein S6 kinase alpha-2 (Homo sapiens) (UniProt Q15349); settings: at 0.1 µM
[9] = molecular target: Ribosomal protein S6 kinase alpha-2 (Homo sapiens) (UniProt Q15349); settings: at 1 µM
[10] = molecular target: Ribosomal protein S6 kinase alpha-6 (Homo sapiens) (UniProt Q9UK32); settings: at 0.1 µM
[11] = molecular target: Ribosomal protein S6 kinase alpha-6 (Homo sapiens) (UniProt Q9UK32); settings: at 1 µM
[12] = molecular target: T1, Serine/threonine-protein kinase Sgk1 (Homo sapiens) (UniProt O00141); settings: at 0.1 µM
T1 sequence (whole entry): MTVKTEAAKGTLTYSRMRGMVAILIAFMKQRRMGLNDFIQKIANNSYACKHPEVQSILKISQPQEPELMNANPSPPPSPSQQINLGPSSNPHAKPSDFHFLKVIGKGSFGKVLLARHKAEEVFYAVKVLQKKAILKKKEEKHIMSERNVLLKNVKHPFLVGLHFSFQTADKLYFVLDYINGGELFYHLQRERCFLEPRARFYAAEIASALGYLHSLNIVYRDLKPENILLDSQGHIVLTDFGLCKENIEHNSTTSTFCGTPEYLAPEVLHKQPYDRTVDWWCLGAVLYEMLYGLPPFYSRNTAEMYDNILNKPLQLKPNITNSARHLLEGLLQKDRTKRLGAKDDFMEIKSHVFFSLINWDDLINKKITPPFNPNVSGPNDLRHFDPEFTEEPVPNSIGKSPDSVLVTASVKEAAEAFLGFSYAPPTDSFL

[13] = molecular target: T1, Serine/threonine-protein kinase Sgk1 (Homo sapiens); settings: at 1 µM
[14] = molecular target: T2, Serine/threonine-protein kinase Sgk2 (Homo sapiens) (UniProt Q9HBY8); settings: at 0.1 µM
T2 sequence (whole entry): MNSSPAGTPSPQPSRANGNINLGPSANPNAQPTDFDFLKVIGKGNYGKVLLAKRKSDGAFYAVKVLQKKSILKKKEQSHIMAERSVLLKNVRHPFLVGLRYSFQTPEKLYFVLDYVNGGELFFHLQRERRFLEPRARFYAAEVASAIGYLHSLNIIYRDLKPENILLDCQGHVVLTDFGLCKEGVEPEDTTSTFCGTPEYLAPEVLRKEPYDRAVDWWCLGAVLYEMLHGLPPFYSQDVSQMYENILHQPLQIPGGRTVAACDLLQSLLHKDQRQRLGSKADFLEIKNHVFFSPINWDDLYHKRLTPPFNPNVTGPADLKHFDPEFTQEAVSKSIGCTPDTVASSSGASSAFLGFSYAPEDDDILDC

[15] = molecular target: T2, Serine/threonine-protein kinase Sgk2 (Homo sapiens); settings: at 1 µM
[16] = molecular target: T3, Serine/threonine-protein kinase Sgk3 (Homo sapiens) (UniProt Q96BR1); settings: at 0.1 µM
T3 sequence (whole entry): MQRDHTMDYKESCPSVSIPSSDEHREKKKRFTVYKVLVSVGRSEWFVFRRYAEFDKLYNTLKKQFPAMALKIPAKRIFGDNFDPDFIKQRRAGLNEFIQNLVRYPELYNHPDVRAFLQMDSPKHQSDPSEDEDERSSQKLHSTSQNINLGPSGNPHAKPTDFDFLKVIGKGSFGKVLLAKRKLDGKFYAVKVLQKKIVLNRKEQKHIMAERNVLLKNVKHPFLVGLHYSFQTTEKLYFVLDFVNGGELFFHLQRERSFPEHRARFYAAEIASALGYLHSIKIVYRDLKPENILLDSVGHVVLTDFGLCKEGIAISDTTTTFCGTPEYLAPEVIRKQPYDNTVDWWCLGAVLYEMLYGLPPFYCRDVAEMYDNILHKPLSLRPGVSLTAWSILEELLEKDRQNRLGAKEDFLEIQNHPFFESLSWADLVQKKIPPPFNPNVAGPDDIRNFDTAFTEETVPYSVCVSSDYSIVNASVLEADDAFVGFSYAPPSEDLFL

[17] = molecular target: T3, Serine/threonine-protein kinase Sgk3 (Homo sapiens); settings: at 1 µM
[18] = molecular target: 5'-AMP-activated protein kinase catalytic subunit alpha-1 (Homo sapiens) (UniProt Q13131); settings: at 0.1 µM
[19] = molecular target: 5'-AMP-activated protein kinase catalytic subunit alpha-1 (Homo sapiens) (UniProt Q13131); settings: at 1 µM
[20] = molecular target: 5'-AMP-activated protein kinase catalytic subunit alpha-2 (Homo sapiens) (UniProt P54646); settings: at 0.1 µM;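 also: mean inhibition measured on the AMPK complex of alpha2, beta1 and gamma1 subunits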

Chain of Rho-associated protein kinase 1 (Homo sapiens) (Q13464 2-1354 limits assumed): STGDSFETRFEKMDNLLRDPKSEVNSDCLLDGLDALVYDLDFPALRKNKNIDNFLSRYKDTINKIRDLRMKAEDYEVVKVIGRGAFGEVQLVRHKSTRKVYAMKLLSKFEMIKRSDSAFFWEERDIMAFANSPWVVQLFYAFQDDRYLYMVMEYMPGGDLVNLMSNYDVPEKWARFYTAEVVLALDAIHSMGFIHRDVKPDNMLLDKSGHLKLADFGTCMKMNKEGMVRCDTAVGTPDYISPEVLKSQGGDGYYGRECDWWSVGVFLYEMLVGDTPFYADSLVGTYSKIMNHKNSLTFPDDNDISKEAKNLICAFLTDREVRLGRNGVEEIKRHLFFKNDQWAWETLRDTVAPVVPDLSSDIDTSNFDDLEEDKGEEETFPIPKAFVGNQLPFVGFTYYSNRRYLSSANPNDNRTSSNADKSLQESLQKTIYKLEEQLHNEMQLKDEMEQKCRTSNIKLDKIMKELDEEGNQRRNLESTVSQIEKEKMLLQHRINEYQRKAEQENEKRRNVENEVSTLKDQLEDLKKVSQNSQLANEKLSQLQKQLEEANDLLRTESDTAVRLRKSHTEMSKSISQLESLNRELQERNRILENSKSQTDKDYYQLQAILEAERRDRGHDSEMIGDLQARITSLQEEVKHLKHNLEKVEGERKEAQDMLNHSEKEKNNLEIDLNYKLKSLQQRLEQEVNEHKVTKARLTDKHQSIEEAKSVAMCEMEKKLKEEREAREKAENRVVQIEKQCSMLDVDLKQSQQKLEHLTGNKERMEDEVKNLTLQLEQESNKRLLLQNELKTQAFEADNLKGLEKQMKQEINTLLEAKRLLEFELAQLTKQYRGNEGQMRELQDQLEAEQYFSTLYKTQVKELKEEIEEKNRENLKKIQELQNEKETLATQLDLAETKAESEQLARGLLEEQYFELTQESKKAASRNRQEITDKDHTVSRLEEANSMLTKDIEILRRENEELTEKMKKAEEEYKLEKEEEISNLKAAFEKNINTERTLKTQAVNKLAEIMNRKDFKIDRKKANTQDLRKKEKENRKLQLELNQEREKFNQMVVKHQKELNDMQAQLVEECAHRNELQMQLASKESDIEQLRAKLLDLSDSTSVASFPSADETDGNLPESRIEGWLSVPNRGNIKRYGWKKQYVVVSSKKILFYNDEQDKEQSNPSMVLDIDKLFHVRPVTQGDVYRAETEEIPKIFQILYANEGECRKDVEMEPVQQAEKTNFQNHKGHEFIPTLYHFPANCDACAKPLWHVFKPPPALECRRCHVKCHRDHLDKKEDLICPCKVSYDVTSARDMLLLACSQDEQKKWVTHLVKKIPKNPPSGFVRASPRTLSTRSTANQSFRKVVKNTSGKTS
Chain of Rho-associated protein kinase 2 (Homo sapiens) (O75116 whole entry, looked up): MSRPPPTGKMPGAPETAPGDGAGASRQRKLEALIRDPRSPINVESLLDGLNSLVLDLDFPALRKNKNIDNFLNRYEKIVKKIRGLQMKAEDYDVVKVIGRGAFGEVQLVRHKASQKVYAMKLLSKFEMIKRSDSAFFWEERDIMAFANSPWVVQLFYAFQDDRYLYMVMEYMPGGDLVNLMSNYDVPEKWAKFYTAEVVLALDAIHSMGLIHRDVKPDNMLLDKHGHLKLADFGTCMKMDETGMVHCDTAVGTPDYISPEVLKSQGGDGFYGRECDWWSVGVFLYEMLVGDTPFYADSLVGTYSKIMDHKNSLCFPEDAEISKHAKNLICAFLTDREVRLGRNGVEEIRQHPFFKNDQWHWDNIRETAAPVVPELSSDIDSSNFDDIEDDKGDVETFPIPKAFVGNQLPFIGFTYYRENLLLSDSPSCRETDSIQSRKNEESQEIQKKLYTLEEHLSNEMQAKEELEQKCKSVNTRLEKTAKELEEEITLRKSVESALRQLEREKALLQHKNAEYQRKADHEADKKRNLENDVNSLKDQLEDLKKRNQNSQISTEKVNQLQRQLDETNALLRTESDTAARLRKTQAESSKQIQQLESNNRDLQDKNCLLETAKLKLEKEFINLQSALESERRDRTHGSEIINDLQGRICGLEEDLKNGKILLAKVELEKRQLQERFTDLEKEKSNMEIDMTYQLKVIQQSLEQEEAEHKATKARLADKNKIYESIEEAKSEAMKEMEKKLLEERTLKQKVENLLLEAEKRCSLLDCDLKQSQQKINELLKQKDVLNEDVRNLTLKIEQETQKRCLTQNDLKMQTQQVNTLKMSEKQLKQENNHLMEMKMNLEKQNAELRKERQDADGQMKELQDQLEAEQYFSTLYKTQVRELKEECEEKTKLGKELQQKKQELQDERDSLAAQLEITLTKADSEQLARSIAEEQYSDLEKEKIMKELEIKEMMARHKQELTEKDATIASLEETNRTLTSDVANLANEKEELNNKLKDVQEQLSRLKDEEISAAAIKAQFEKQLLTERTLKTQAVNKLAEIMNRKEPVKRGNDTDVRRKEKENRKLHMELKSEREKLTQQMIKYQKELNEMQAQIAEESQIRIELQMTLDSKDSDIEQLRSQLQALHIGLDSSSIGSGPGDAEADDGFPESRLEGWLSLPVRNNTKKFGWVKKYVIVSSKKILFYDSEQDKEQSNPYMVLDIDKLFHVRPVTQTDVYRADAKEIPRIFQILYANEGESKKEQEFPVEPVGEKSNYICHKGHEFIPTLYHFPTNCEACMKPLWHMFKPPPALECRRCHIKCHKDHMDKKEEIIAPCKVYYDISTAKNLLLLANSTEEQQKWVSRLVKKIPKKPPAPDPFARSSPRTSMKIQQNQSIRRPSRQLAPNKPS
Chain of Ribosomal protein S6 kinase alpha-3 (Homo sapiens) (P51812 whole entry): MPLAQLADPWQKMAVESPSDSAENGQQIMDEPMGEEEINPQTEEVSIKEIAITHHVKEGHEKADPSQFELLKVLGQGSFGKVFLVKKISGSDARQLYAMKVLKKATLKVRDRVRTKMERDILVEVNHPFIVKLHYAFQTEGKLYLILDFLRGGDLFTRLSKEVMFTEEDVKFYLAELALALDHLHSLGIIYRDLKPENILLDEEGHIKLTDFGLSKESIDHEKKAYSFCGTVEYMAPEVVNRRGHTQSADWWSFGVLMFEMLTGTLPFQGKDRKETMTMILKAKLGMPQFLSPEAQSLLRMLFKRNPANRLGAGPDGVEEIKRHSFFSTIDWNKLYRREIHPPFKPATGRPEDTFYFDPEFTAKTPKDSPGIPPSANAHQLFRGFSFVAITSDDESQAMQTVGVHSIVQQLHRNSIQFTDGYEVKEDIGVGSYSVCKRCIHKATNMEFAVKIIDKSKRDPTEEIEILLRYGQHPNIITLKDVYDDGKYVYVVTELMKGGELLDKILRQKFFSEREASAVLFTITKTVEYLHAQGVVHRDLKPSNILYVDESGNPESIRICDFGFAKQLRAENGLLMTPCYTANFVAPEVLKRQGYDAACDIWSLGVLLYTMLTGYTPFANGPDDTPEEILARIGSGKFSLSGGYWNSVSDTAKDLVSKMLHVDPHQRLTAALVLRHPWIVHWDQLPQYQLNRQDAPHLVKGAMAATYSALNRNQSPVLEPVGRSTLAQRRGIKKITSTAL
Chain of Ribosomal protein S6 kinase alpha-6 (Homo sapiens) (Q9UK32 whole entry): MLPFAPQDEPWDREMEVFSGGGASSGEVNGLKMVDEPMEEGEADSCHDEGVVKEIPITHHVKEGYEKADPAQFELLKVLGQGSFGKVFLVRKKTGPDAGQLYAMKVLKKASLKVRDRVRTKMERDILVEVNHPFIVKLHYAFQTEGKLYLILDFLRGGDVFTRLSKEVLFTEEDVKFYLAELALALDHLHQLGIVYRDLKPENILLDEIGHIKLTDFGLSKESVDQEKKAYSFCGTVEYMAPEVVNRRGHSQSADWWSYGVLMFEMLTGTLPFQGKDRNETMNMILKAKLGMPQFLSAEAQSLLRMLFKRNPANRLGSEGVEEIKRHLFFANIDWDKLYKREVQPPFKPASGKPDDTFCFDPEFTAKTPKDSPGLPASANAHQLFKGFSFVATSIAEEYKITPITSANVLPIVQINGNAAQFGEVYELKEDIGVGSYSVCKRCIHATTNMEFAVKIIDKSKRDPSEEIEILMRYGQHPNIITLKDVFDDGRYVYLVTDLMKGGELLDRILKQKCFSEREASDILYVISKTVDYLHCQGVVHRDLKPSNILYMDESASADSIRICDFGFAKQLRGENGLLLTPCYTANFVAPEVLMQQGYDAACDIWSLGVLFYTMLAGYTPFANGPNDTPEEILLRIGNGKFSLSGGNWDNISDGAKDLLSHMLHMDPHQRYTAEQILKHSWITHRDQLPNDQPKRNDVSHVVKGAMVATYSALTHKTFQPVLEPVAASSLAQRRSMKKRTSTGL
Chain of 5'-AMP-activated protein kinase catalytic subunit alpha-1 (Homo sapiens) (Q13131 whole entry, looked up): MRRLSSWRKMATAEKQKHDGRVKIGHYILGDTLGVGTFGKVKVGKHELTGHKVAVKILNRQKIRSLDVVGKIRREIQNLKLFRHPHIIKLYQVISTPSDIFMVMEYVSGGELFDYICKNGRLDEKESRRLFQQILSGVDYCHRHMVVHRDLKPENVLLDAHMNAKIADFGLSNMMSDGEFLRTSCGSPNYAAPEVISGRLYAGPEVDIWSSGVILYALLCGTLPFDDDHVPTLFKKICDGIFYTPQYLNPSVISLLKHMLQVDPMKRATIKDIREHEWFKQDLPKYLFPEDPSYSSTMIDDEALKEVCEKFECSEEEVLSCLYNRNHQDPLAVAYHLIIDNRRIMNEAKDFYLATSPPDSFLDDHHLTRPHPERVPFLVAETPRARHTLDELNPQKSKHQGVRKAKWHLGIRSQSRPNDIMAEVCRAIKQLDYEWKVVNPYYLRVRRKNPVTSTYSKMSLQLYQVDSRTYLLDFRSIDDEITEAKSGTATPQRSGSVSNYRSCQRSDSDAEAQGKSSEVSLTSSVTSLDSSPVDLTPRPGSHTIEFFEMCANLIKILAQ

O=C1Nc2ccccc2/C1=C/Nc1ccc(-n2cncn2)cc1
inhibition [1]: 1.71% | inhibition [2]: 3.63% | inhibition [3]: 7.17% | inhibition [4]: 2.06% | inhibition [5]: 10.9% | inhibition [6]: 2.37% | inhibition [7]: 8.64% | inhibition [8]: 3.38% | inhibition [9]: 14.2% | inhibition [10]: 3.31% | inhibition [11]: 11.4% | inhibition [12]: 5.81% | inhibition [13]: 29.2% | inhibition [14]: 3.56% | inhibition [15]: 10.9% | inhibition [16]: 4.57% | inhibition [17]: 8.06% | inhibition [18]: 5.93% | inhibition [19]: 19.3% | inhibition [20]: 3.9%

Cc1nnc(-c2ccc(C)c(-c3ccc(C(=O)NCc4ccc(Cl)cc4)cc3)c2)o1
inhibition [1]: 2.48% | inhibition [2]: 3.86% | inhibition [3]: 5.72% | inhibition [4]: 2.78% | inhibition [5]: 2.72% | inhibition [6]: 2% | inhibition [7]: 2.89% | inhibition [8]: 3.07% | inhibition [9]: 3.77% | inhibition [10]: 1.59% | inhibition [11]: 2.38% | inhibition [12]: 5.07% | inhibition [13]: 3.26% | inhibition [14]: 2.67% | inhibition [15]: 6.19% | inhibition [16]: 1.38% | inhibition [17]: 5.66% | inhibition [18]: 2.95% | inhibition [19]: 3.4% | inhibition [20]: 3.74%

O=C(NCC1CC1)c1ccc(-c2cccc(C(=O)NC3CC3)c2)cc1
inhibition [1]: 2.85% | inhibition [2]: 2.43% | inhibition [3]: 1.11% | inhibition [4]: -0.06% | inhibition [5]: 0.15% | inhibition [6]: 0.89% | inhibition [7]: -1.16% | inhibition [8]: 0.67% | inhibition [9]: 0.58% | inhibition [10]: 0.55% | inhibition [11]: 0.61% | inhibition [12]: 0.99% | inhibition [13]: 0.82% | inhibition [14]: 0.58% | inhibition [15]: 3.1% | inhibition [16]: 1.28% | inhibition [17]: 1.29% | inhibition [18]: 2.2% | inhibition [19]: 3.29% | inhibition [20]: 0.26%

CN(C)CCCNc1nccc(-c2c(-c3ccc(F)cc3)nn3cc(C(F)(F)F)ccc23)n1
inhibition [1]: 1.8% | inhibition [2]: 1.71% | inhibition [3]: 3.88% | inhibition [4]: 2.04% | inhibition [5]: 4.02% | inhibition [6]: 0.68% | inhibition [7]: 2.23% | inhibition [8]: 1.91% | inhibition [9]: 3.08% | inhibition [10]: 0.86% | inhibition [11]: 2.42% | inhibition [12]: 1.95% | inhibition [13]: 2.09% | inhibition [14]: 2.67% | inhibition [15]: 1.75% | inhibition [16]: 1.92% | inhibition [17]: 0.78% | inhibition [18]: 1.32% | inhibition [19]: 1.37% | inhibition [20]: 0.22%

COc1cc2ncn(-c3cc(OCc4ccccc4C(F)(F)F)c(C(C)=O)s3)c2cc1OC
inhibition [1]: 2.18% | inhibition [2]: 1.87% | inhibition [3]: 2.95% | inhibition [4]: 1.38% | inhibition [5]: 2.01% | inhibition [6]: 0.97% | inhibition [7]: 1.14% | inhibition [8]: 2.48% | inhibition [9]: 2.5% | inhibition [10]: 1.64% | inhibition [11]: 1.71% | inhibition [12]: 2.88% | inhibition [13]: 2.59% | inhibition [14]: 3.09% | inhibition [15]: 3.04% | inhibition [16]: 3.08% | inhibition [17]: 2.17% | inhibition [18]: 1.8% | inhibition [19]: 2.83% | inhibition [20]: -0.02%

Clc1ccc(CNc2nccc(-c3cnn4ncccc34)n2)cc1
inhibition [1]: 1.31% | inhibition [2]: 2.04% | inhibition [3]: 2.71% | inhibition [4]: 1.41% | inhibition [5]: 1.24% | inhibition [6]: 0.05% | inhibition [7]: 0.52% | inhibition [8]: 0.62% | inhibition [9]: 0.33% | inhibition [10]: 2.62% | inhibition [11]: 0.72% | inhibition [12]: 0.33% | inhibition [13]: 3.99% | inhibition [14]: 3.3% | inhibition [15]: 1.91% | inhibition [16]: 0.59% | inhibition [17]: 0.73% | inhibition [18]: -0.21% | inhibition [19]: 1.83% | inhibition [20]: -4.66%

CCc1cccc(CC)c1/C=C/c1cncc(C(=O)NC)c1
inhibition [1]: 1.22% | inhibition [2]: 1.66% | inhibition [3]: -0.13% | inhibition [4]: 1.4% | inhibition [5]: 0.95% | inhibition [6]: 0.3% | inhibition [7]: -0.37% | inhibition [8]: 1.51% | inhibition [9]: 0.74% | inhibition [10]: 0.65% | inhibition [11]: 1.72% | inhibition [12]: 2.19% | inhibition [13]: -0.86% | inhibition [14]: 3.62% | inhibition [15]: -2.52% | inhibition [16]: 0.54% | inhibition [17]: 0.72% | inhibition [18]: 1.05% | inhibition [19]: 1.48% | inhibition [20]: 0.22%

CN1CCN(CCCNc2nc3ccc(Oc4ccc(NC(=O)Nc5cc(C(F)(F)F)ccc5F)cc4)cc3[nH]2)CC1
inhibition [1]: 3.23% | inhibition [2]: 0.43% | inhibition [3]: 0.51% | inhibition [4]: 1.08% | inhibition [5]: -1.68% | inhibition [6]: 1.52% | inhibition [7]: -0.48% | inhibition [8]: 0.97% | inhibition [9]: 2.27% | inhibition [10]: 1.31% | inhibition [11]: -0.1% | inhibition [12]: 4.51% | inhibition [13]: 5.49% | inhibition [14]: 0.79% | inhibition [15]: 1.09% | inhibition [16]: 3.14% | inhibition [17]: 0.75% | inhibition [18]: 1.09% | inhibition [19]: -0.25% | inhibition [20]: 2.94%

NCc1ccc(-n2c(-c3nonc3N)nc3cnccc32)cc1
inhibition [1]: 90.5% | inhibition [2]: 82.9% | inhibition [3]: 92.9% | inhibition [4]: 56.2% | inhibition [5]: 87.9% | inhibition [6]: 43.4% | inhibition [7]: 81.4% | inhibition [8]: 55.5% | inhibition [9]: 91.4% | inhibition [10]: 10% | inhibition [11]: 36.2% | inhibition [12]: 5.32% | inhibition [13]: 11.7% | inhibition [14]: 5.18% | inhibition [15]: 17.3% | inhibition [16]: 3.68% | inhibition [17]: 28.2% | inhibition [18]: 5.3% | inhibition [19]: 7.27% | inhibition [20]: 6.07%

COc1cc(C)c(N(C)C(=O)CN(C)C)cc1Nc1nc(Nc2cccc(F)c2C(N)=O)c2cc[nH]c2n1
inhibition [1]: 1.48% | inhibition [2]: 0.89% | inhibition [3]: -0.53% | inhibition [4]: 1.17% | inhibition [5]: 3.02% | inhibition [6]: 1.14% | inhibition [7]: 1.43% | inhibition [8]: 1.84% | inhibition [9]: 2.69% | inhibition [10]: 1.67% | inhibition [11]: 4.74% | inhibition [12]: 1.3% | inhibition [13]: 0.1% | inhibition [14]: -3% | inhibition [15]: 3.7% | inhibition [16]: 0.02% | inhibition [17]: 0.78% | inhibition [18]: 1.44% | inhibition [19]: 0.94% | inhibition [20]: -0.28%

CNC(=O)c1cncc(/C=C/c2c(C)cccc2C)c1
inhibition [1]: 0.33% | inhibition [2]: 1.01% | inhibition [3]: 1.34% | inhibition [4]: 1.16% | inhibition [5]: 0.45% | inhibition [6]: 0.6% | inhibition [7]: -0.28% | inhibition [8]: 1.22% | inhibition [9]: 0.63% | inhibition [10]: 0.47% | inhibition [11]: 0.69% | inhibition [12]: 0.67% | inhibition [13]: 2.02% | inhibition [14]: 5.07% | inhibition [15]: -3.14% | inhibition [16]: -1.1% | inhibition [17]: 0.16% | inhibition [18]: -0.07% | inhibition [19]: 0.48% | inhibition [20]: -4.03%
